In ChEMBL document CHEMBL4513216, “Probing the Open Global Health Chemical Diversity Library for Multistage-Active Starting Points for Next-Generation Antimalarials” (ACS Infect Dis, 2020):
In all, about 69,000 compounds went through this assay and about 8,600 (12%) showed an effect of 50% or more. The sample holds strong results, similar compounds and a random draw of the others, so the mix is not that of the screen.

Tested on: Plasmodium berghei
Test: Screen against P. berghei liver stage (PbLuc), transformed with Luciferase, at 10uM
Assay type: functional, HepG2
Settings: tested at 10 uM

| Structure (SMILES) | INHIBITION [%] |
| --- | --- |
| CN(Cc1n[nH]c2c1CCC2)C(=O)CCc1cc2n(n1)CCNC2 | 46.3 |
| COc1ccc(-c2n[nH]cc2CN(C)Cc2ccoc2)c(F)c1 | -25.8 |
| COc1ccccc1CC(=O)N1CC[C@H](O)[C@]2(CCCO2)C1 | -12.2 |
| Cc1nc(NCc2noc(C3CCCO3)n2)c2sccc2n1 (configuration not stated) | 75.4 |
| O=C([C@H]1CCCO1)N1Cc2nccn2CC(COc2cccnc2)C1 (some centres not stated) | -30 |
| Cc1nc(C2CCCN2CCCc2nc3ccccc3o2)no1 (configuration not stated) | 21.6 |
| O=C(c1cccc2c1OCO2)N1CCCC(n2cccn2)C1 (configuration not stated) | 28.5 |
| Cc1nn(CCO)c(C)c1CN1CCN(C2CCCCC2)C(=O)C1 | 16.9 |
| CCN(CCC(F)(F)F)C(=O)Nc1cccc(N2CCOCC2)c1 | 3.47 |
| c1c[nH]c(CN2CCC3(CC2)COCCN(CCN2CCCC2)C3)c1 | -15.3 |
| CC(C)(C)c1ccc(-c2n[nH]c3c2CN(CC2CCOC2)CC3)cc1 (configuration not stated) | 44.3 |
| OC(CNc1ncnc2c1CCNCC2)C(F)(F)F (configuration not stated) | 13.6 |
| COCC1CC2(CCN(c3ccc(C)nn3)CC2)CN1C(C)C (configuration not stated) | 16.8 |
| Cn1cc(N2CC3(COCCN(Cc4ccccn4)C3)OCC2=O)cn1 (configuration not stated) | -8.54 |
| COc1c(CNC2(c3noc(C)n3)CCC2)c(C(C)C)nn1C | -113 |
| CN(Cc1cn2c(n1)CN(C(=O)c1ccc[nH]1)CC2)Cc1ccco1 | 7.31 |
| COCc1cn(C2CCN(Cc3ccc(Cl)s3)CC2)nn1 | 5.23 |
| Cc1[nH]c2cc(C3CCN(C(=O)c4ccccn4)CC3)nn2c(=O)c1C | 29.55 |
| Cc1c(C(=O)NC(C)CC(=O)c2cccs2)cnn1C (configuration not stated) | 40.6 |
| CC(C)c1nc(C2CCCN2C(=O)c2ccc(C#N)cn2)no1 (configuration not stated) | 22.9 |
| CC(=O)N1CC[C@H]2OCC[C@@H](C(=O)NCc3ccco3)[C@@H]2C1 | 18.3 |
| O=C(NCc1ccc(Cl)s1)c1ccc(N2CCOC2=O)cc1 | 72.2 |
| CCN(Cc1ccoc1)C(=O)NC1CCN(CC2CCCC2)CC1 | 48.5 |
| Cc1cccc(CN2C[C@@H]3COC[C@]3(CNC(=O)N3CCCC3)C2)n1 | 21 |

| Structure (SMILES) | INHIBITION [%] |
| --- | --- |
| COc1ccc2c(c1)C1(CCN(Cc3nccs3)CC1)N(C)CC2 | 51.3 |
| Cc1ccc(C)c(CSc2nnc([C@@H](N)C(C)C)o2)c1 | 34.5 |
| CN(Cc1ccccn1)C1CCCN(c2cccnn2)C1 (configuration not stated) | 7.12 |
| Cc1ncnc2c1CCN(Cc1ccc3c(c1)OCO3)CC2 | 41.8 |
| Cc1ccc(S(=O)(=O)N2CCC3(CC(C(=O)NC4CCC4)=NO3)C2)cc1 (configuration not stated) | 5.67 |
| Cc1cc(C(=O)N2CCN(Cc3ccsc3)CC2)n(C)n1 | -3.2 |
| CCOc1ccc(C(F)(F)F)cc1NC(=O)N1CCC(C(N)=O)CC1 | -3.21 |
| COCCNC(=O)[C@@H]1CC[C@@H]2[C@@H](CCN2Cc2cnn(C)c2)O1 | 7.11 |
| Cc1occc1C(=O)N1C[C@@H]2OCCN(C(C)C)[C@@H]2C1 | 15.9 |
| CCc1nc(CN2CCCN(c3cnc4ccccc4n3)CC2)no1 | 40.5 |
| COc1cccc(N2CCN(Cc3cc(C)cc(F)c3)CC2=O)c1 | 11.3 |
| COCc1ccc(C(=O)N2CCN(CC(C)O)CC2)cc1 (configuration not stated) | -7.81 |
| Cc1cccc(NC(=O)C(C)Oc2ccc3c(c2)OCO3)n1 (configuration not stated) | 53.7 |
| Cc1csc(N2CCN(C(=O)C(C)n3cncn3)CC2)n1 (configuration not stated) | 60.5 |
| O=C(O)c1c[nH]c2cc(NS(=O)(=O)c3cccc(F)c3F)ccc12 | -10.1 |
| CCc1nc(CN(C)CC(c2cccs2)N2CCOCC2)no1 (configuration not stated) | 36.4 |
| CC(C)S(=O)(=O)N1CCC(c2cc3n(n2)[C@@H](C(F)(F)F)C[C@@H](C)N3)CC1 | 48.4 |
| Cc1nc(NCC(O)CN2CCCCCC2)c2c(C)nn(C)c2n1 (configuration not stated) | -30.3 |
| Cc1cccc2c1ccn2CC(=O)O | 35 |
| CC(CO)NC(=O)c1ccc(NCc2ccccc2)cc1 (configuration not stated) | 19.8 |
| CCC(CC)n1ncc(C(=O)NS(=O)(=O)c2ccsc2)c1C | 38.4 |
| Cc1cnn(CC2CCCN2C(=O)c2ccc(F)c(F)c2)c1 (configuration not stated) | -63.3 |
| CC(C)N(C)Cc1cc(=O)n2c(n1)CN(C(=O)c1cnccn1)CCC2 | 33.5 |
| Cc1ccccc1C1(CNC(=O)NC(C)c2nncn2C)CC1 (configuration not stated) | 40.2 |

| Structure (SMILES) | INHIBITION [%] |
| --- | --- |
| NC(=O)c1ccc(N2CCCCC2)c(NC(=O)c2cc(Br)ccc2Cl)c1 | 81.2 |
| Cc1[nH]c2c(C)cccc2c1CC(=O)N(C)CCN(C)C | 34.15 |
| Cc1cnn(CC2CCCN2C(=O)CCc2ccncc2)c1 (configuration not stated) | -14 |
| COC[C@@]12CCO[C@@H]1CCN(C(=O)COc1ccc(C)cc1)C2 | -3.52 |
| Cc1nc(CN2CCCN(C(=O)c3ccccn3)CC2)oc1C | 60.5 |
| Cc1cnc(CN2CCN(c3ccnc(-c4ccccc4)n3)CC2)cn1 | 47.2 |
| CC(C)N(CC(=O)Nc1cccc(C(=O)N(C)C)c1)C1CC1 | -0.614 |
| COc1cccc(CN2CCOC(c3cnccn3)C2)c1F (configuration not stated) | -18.9 |
| CN(CC1(C)COC1)C(=O)c1cc(-c2cnn(C)c2)nc2ccccc12 | 9.7 |
| COc1ccc(C(C)Nc2ncnc3c2NC(=O)CN3)cc1 (configuration not stated) | 8.49 |
| CN(C)C(=O)[C@H]1C[C@H]2CN(CCc3ccccc3)C[C@@H]1O2 | 66 |
| O=C(NCCCN1CCOCC1)c1cc(-c2ccco2)[nH]n1 | -26.5 |
| COc1cccc2c(=O)n(CCN3CCNCC3)cnc12 | -109 |
| CCn1nc(C)cc1C(=O)N1C[C@@H]2C[C@@H](c3nc(C)cs3)O[C@@H]2C1 | 15.6 |
| COCc1cn(CC2CCN(Cc3cc(C)[nH]n3)CC2)nn1 | 26.7 |
| c1cncc(NCCNC2CCCNC2)c1 (configuration not stated) | 4.95 |
| CC(=O)N1CCO[C@@H]2CN(C(=O)c3ccc4ncccc4c3)CC[C@@H]2C1 | 49.1 |
| COC(=O)c1ccc(N2CCN(C(=O)c3cnc(C)cn3)C(C)C2)cc1 (configuration not stated) | 66.7 |
| CCc1cc(NCc2ccc(-n3cncn3)c(C)c2)n(C)n1 | 79.5 |
| CN(CC(N)=O)Cc1ccc(F)cc1Cl | -59.5 |
| Cc1ccccc1CCCN(Cc1ccccn1)S(C)(=O)=O | 51 |
| Cn1cc(C(=O)N2CCC(c3cc(CCO)n(C)n3)C2)cn1 (configuration not stated) | 0.696 |
| COc1ccc(S(=O)(=O)NCCCc2nnc3nc(C)cc(C)n23)cc1 | 74.6 |
| Cc1ccc(Cl)c(NC(=O)NC2(C)CCOC2)c1 (configuration not stated) | 24.8 |
